The campaign covered roughly 5,500 compounds. About 2,000 (36%) were called active. Not shown: some 18% with an inconclusive outcome. Rule as the data show it: active = normalized growth mostly below about 0.91 (no sharp cut-off); inconclusive = no clear call, values can overlap the other calls; inactive = mostly above about 0.92. This is one part of the list.
Assay: chemical genetic growth profiling, strain panel (AID 1159580);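 also: tested at 20 µM; growth read once vehicle control cultures reached saturation at 30 °C; 1 = growth at the plate median or of vehicle wells; lower values mean less growth of the strain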
Details: growth OD

Measured: normalized growth

OCC(O)C(O)C(O)C(O)C(O)CO (configuration not stated)
inactive: S. cerevisiae deletion strains, locus YKL009W, strain mrt4, stronger effect = lower value 1.05 | S. cerevisiae deletion strains, locus YKL068W, stronger effect = lower value 0.98 | S. cerevisiae deletion strains, locus YKL085W, strain MDH1 (second series), stronger effect = lower value 1 | S. cerevisiae deletion strains, locus YKL085W, strain MDH1, stronger effect = lower value 1 | S. cerevisiae deletion strains, locus YKL160W, strain elf1, stronger effect = lower value 1.01 | S. cerevisiae deletion strains, locus YKL190W, strain CNB1, stronger effect = lower value 1.02 | S. cerevisiae deletion strains, locus YKR001C, strain vps1, stronger effect = lower value 1.01 | S. cerevisiae deletion strains, locus YKR026C, strain gcn3, stronger effect = lower value 1.01 | S. cerevisiae deletion strains, locus YKR091W, strain srl3, stronger effect = lower value 0.997 | S. cerevisiae deletion strains, locus YLL001W, strain dnm1, stronger effect = lower value 0.995 | S. cerevisiae deletion strains, locus YLL026W, stronger effect = lower value 0.999 | S. cerevisiae deletion strains, locus YLL041C, strain sdh2, stronger effect = lower value 0.998 | S. cerevisiae deletion strains, locus YLR027C, strain aat2, stronger effect = lower value 0.997 | S. cerevisiae deletion strains, locus YLR039C, strain RIC1, stronger effect = lower value 1.14 | S. cerevisiae deletion strains, locus YLR058C, strain SHM2, stronger effect = lower value 1 | S. cerevisiae deletion strains, locus YLR102C, strain apc9, stronger effect = lower value 0.987 | S. cerevisiae deletion strains, locus YLR113W, strain HOG1, stronger effect = lower value 0.965 | S. cerevisiae deletion strains, locus YLR221C, strain rsa3, stronger effect = lower value 1.01 | S. cerevisiae deletion strains, locus YLR258W, strain gsy2, stronger effect = lower value 1 | S. cerevisiae deletion strains, locus YLR262C, strain YPT6 (second series), stronger effect = lower value 1 | S. cerevisiae deletion strains, locus YLR268W, strain sec22, stronger effect = lower value 0.998 | S. cerevisiae deletion strains, locus YLR320W, strain mms22, stronger effect = lower value 0.985 | S. cerevisiae deletion strains, locus YLR330W, strain CHS5, stronger effect = lower value 0.992 | S. cerevisiae deletion strains, locus YLR342W, strain FKS1 (second series), stronger effect = lower value 0.998 | S. cerevisiae deletion strains, locus YLR342W, strain FKS1, stronger effect = lower value 0.993 | S. cerevisiae deletion strains, locus YLR357W, strain rsc2, stronger effect = lower value 0.974 | S. cerevisiae deletion strains, locus YLR370C, strain arc18, stronger effect = lower value 0.999 | S. cerevisiae deletion strains, locus YLR371W, strain rom2, stronger effect = lower value 1.03 | S. cerevisiae deletion strains, locus YLR384C, strain iki3, stronger effect = lower value 0.995 | S. cerevisiae deletion strains, locus YLR418C, strain cdc73, stronger effect = lower value 1 | S. cerevisiae deletion strains, locus YML016C, strain PPZ1, stronger effect = lower value 0.988 | S. cerevisiae deletion strains, locus YML032C, strain rad52, stronger effect = lower value 0.987 | S. cerevisiae deletion strains, locus YML120C, strain ndi1, stronger effect = lower value 0.988 | S. cerevisiae deletion strains, locus YML124C, strain tub3, stronger effect = lower value 0.988 | S. cerevisiae deletion strains, locus YMR058W, strain fet3, stronger effect = lower value 0.997 | S. cerevisiae deletion strains, locus YMR078C, strain ctf18, stronger effect = lower value 0.989 | S. cerevisiae deletion strains, locus YMR125W, strain sto1, stronger effect = lower value 0.973 | S. cerevisiae deletion strains, locus YMR129W, stronger effect = lower value 0.99 | S. cerevisiae deletion strains, locus YMR205C, strain PFK2, stronger effect = lower value 1 | S. cerevisiae deletion strains, locus YMR223W, strain ubp8, stronger effect = lower value 1.01 | S. cerevisiae deletion strains, locus YMR231W, strain pep5, stronger effect = lower value 0.998 | S. cerevisiae deletion strains, locus YMR307W, strain GAS1, stronger effect = lower value 1.12 | S. cerevisiae deletion strains, locus YNL067W, strain RPL9B, stronger effect = lower value 1.02 | S. cerevisiae deletion strains, locus YNL071W, strain lat1, stronger effect = lower value 1 | S. cerevisiae deletion strains, locus YNL153C, strain GIM3, stronger effect = lower value 1.03 | S. cerevisiae deletion strains, locus YNL183C, strain NPR1, stronger effect = lower value 0.932 | S. cerevisiae deletion strains, locus YNL209W, strain ssb2, stronger effect = lower value 1 | S. cerevisiae deletion strains, locus YNL233W, strain BNI4, stronger effect = lower value 1.06 | S. cerevisiae deletion strains, locus YNL248C, strain rpa49, stronger effect = lower value 0.99 | S. cerevisiae deletion strains, locus YNL250W, strain rad50, stronger effect = lower value 0.987 | S. cerevisiae deletion strains, locus YNL271C, strain bni1, stronger effect = lower value 1.01 | S. cerevisiae deletion strains, locus YNL298W, strain CLA4, stronger effect = lower value 0.99 | S. cerevisiae deletion strains, locus YNL307C, strain MCK1, stronger effect = lower value 0.992 | S. cerevisiae deletion strains, locus YNL322C, strain KRE1 (second series), stronger effect = lower value 0.999 | S. cerevisiae deletion strains, locus YNR049C, strain mso1, stronger effect = lower value 0.987 | S. cerevisiae deletion strains, locus YNR052C, strain pop2, stronger effect = lower value 1.03 | S. cerevisiae deletion strains, locus YOL006C, strain TOP1, stronger effect = lower value 1.14 | S. cerevisiae deletion strains, locus YOL012C, strain htz1 0.757 | S. cerevisiae deletion strains, locus YOL147C, strain pex11, stronger effect = lower value 0.998 | S. cerevisiae deletion strains, locus YOR001W, strain rrp6, stronger effect = lower value 1 | S. cerevisiae deletion strains, locus YOR061W, strain CKA2, stronger effect = lower value 0.984 | S. cerevisiae deletion strains, locus YOR069W, strain VPS5, stronger effect = lower value 1 | S. cerevisiae deletion strains, locus YOR070C, strain gyp1, stronger effect = lower value 0.995 | S. cerevisiae deletion strains, locus YOR080W, strain dia2, stronger effect = lower value 0.985 | S. cerevisiae deletion strains, locus YOR083W, strain WHI5, stronger effect = lower value 0.996 | S. cerevisiae deletion strains, locus YOR106W, strain vam3, stronger effect = lower value 1.01 | S. cerevisiae deletion strains, locus YOR136W, strain idh2, stronger effect = lower value 1.01 | S. cerevisiae deletion strains, locus YOR144C, strain elg1, stronger effect = lower value 0.991 | S. cerevisiae deletion strains, locus YOR184W, strain ser1, stronger effect = lower value 0.982 | S. cerevisiae deletion strains, locus YOR231W, strain MKK1, stronger effect = lower value 0.961 | S. cerevisiae deletion strains, locus YOR265W, strain rbl2, stronger effect = lower value 0.989 | S. cerevisiae deletion strains, locus YOR270C, strain vph1, stronger effect = lower value 0.994 | S. cerevisiae deletion strains, locus YOR290C, strain snf2, stronger effect = lower value 0.989 | S. cerevisiae deletion strains, locus YOR316C, strain cot1, stronger effect = lower value 0.984 | S. cerevisiae deletion strains, locus YPL051W, strain arl3, stronger effect = lower value 1 | S. cerevisiae deletion strains, locus YPL055C, strain LGE1, stronger effect = lower value 0.97 | S. cerevisiae deletion strains, locus YPL078C, strain atp4, stronger effect = lower value 0.992 | S. cerevisiae deletion strains, locus YPL106C, strain sse1, stronger effect = lower value 0.989 | S. cerevisiae deletion strains, locus YPL240C, strain hsp82, stronger effect = lower value 0.989 | S. cerevisiae deletion strains, locus YPL241C, strain CIN2, stronger effect = lower value 0.998 | S. cerevisiae deletion strains, locus YPL256C, strain CLN2, stronger effect = lower value 0.968 | S. cerevisiae deletion strains, locus YPR119W, strain clb2, stronger effect = lower value 0.997 | S. cerevisiae deletion strains, locus YPR141C, strain kar3, stronger effect = lower value 0.976 | S. cerevisiae deletion strains, locus YPR163C, strain tif3, stronger effect = lower value 1.01 | S. cerevisiae deletion strains, locus YPR167C, strain met16, stronger effect = lower value 0.993 | S. cerevisiae deletion strains, strain wtn01, stronger effect = lower value 0.997 | S. cerevisiae strains, strain wild type, stronger effect = lower value 1.03

Reference: PubChem BioAssay AID1159580 (chemical genetic matrix, 2015)
